A word on the % Inhibition: it is the change of the read-out against control, counted positive when it falls.

The results in this text go back to ChEMBL document CHEMBL4888484, “Replenishing the malaria drug discovery pipeline: Screening and hit evaluation of the MMV Hit Generation Library 1 (HGL1) against asexual blood stage Plasmodium falciparum ,using a nano luciferase reporter read-out” (2022).

The campaign covered roughly 4,800 compounds. About 410 (8.5%) showed an effect of 50% or more. Shown is part of a subset that was picked to be rich in strong results.

The subject of this experiment is Plasmodium falciparum. Put plainly: Confirmatory screen in NF54 pLDH assay, in single point, at 2uM, 72h. The class given is functional, Erythrocyte. As to conditions: timepoint 72 hour.
Regarding `Clc1ccc(C2CC(c3cccnc3)Nc3ncnn32)cc1` (stereo not drawn), the “% Inhibition” value came out at -11%.

Consider `Cc1cc(=O)c(OCC(=O)N2CCN([C@@H](c3ccccc3)c3ccc(Cl)cc3)CC2)c[nH]1`, for which the “% Inhibition” value was determined as 74%.

Consider `C[C@@H](Cc1ccc(O)cc1)NCc1cc[nH]n1`, for which the “% Inhibition” value was 12%.

Turning to `O[C@@]1(Cc2ccccc2)CN2CCC1CC2`, the “% Inhibition” value turned out to be 3%.

With `COC(=O)CNc1cc(C)c([C@@](O)(C(=O)OC)C(F)(F)F)cc1OC`, the “% Inhibition” value came to 6%.

On to `O=C(Cc1noc2ccccc12)N1CC2CCCC(C1)N2`, for which the “% Inhibition” value is on record as 11%.

Turning to `CC(C)N1C(=O)NC(=O)C2(Cc3ccccc3N3CCN(Cc4ccccc4)CC32)C1=O` (stereo not drawn), the “% Inhibition” value was 19%.

Turning to `CN1CC[C@]2(CCN(c3ccnc4ccsc34)C2)C1`, the “% Inhibition” value was found to be 97%.

For `CCCS(=O)(=O)NC[C@H]1C[C@@H]2CCN1C[C@@H]2c1cc(C(CC)CC)nc(-c2ccncc2)n1`, the “% Inhibition” value was found to be 25%.

Regarding `c1cc(N2CC[C@@]3(CCCNC3)C2)c2sccc2n1`, the “% Inhibition” value came out at 98%.

Take `O=C1NC(=O)C2(Cc3cccc(F)c3N3CCC(c4ccccc4)CC32)C(=O)N1c1ccccc1` (stereo not drawn): the “% Inhibition” value is given as -18%.

For `C=CCN(C)C[C@H]1CN2CC[C@H]1C[C@@H]2CNC(=O)Nc1ccc(OC(F)(F)F)cc1`, the “% Inhibition” value worked out at 17%.

With `CCOc1ccccc1NC(=O)c1cn(Cc2ccc(N)cc2)cn1`, the “% Inhibition” value came out at 6%.

Consider `CN1CC2CN(Cc3ccccc3)CC(C1)C2=O`, for which the “% Inhibition” value came to -5%.

Regarding `Cc1ccc(CN2CC(=O)N(C)CC23CCCCC3)nc1`, the “% Inhibition” value is listed as -19%.

With `COc1cc(OCC(=O)N2CCN([C@@H](C)Cc3ccccc3)CC2)cc(OC)c1OC`, the “% Inhibition” value was found to be 3%.

Turning to `Cc1ccc(Cl)c(NC(=O)N2CCC[C@H](c3n[nH]c(=O)o3)C2)c1`, the “% Inhibition” value is on record as 2%.

With `C=CC1CN2CCC1CC2C12Nc3ccccc3C1(O)CCO2` (stereo not drawn), the “% Inhibition” value is listed as -15%.

As for `CN1CCC(N(C)C2CCCCC2N(C)C(=O)Cc2ccc(O)cc2)CC1` (stereo not drawn), the “% Inhibition” value was 4%.

`COC(=O)COc1ccc(C#N)c(Cl)c1`: the “% Inhibition” value was 1%.

Turning to `CCCC(=O)N(C(=O)CCC)c1ccc2[nH]c(=O)oc2c1`, the “% Inhibition” value is reported as -1%.

Consider `CCC(CC)c1cc([C@H]2CN3CC[C@H]2C[C@@H]3CNS(=O)(=O)Cc2ccccc2)nc(-c2ccncc2)n1`, for which the “% Inhibition” value was determined as 60%.

For `O=C(Cc1cnc2ccccn12)N1C[C@H]2CC[C@@H](C1)N(Cc1ccccn1)C2`, the “% Inhibition” value was 20%.

For `CN(C)[C@@H](Cn1c(=O)[nH]c2ccccc2c1=O)c1ccco1`, the “% Inhibition” value is -13%.

As for `CCc1nsc(N2CCC3CCC(C2)N3C)n1` (stereo not drawn), the “% Inhibition” value was found to be -12%.

In the case of `Cn1cc(Br)cc1C(=O)C(Cl)(Cl)Cl`, the “% Inhibition” value is listed as -6%.

`Cc1ccc(C2CC(c3cccnc3)Nc3ncnn32)cc1` (stereo not drawn): the “% Inhibition” value is recorded as 7%.

For `O=C1NC(=O)C2(Cc3cc(C(F)(F)F)ccc3N3CCCCC32)C(=O)N1c1ccccc1` (stereo not drawn), the “% Inhibition” value was found to be -21%.

On to `CC(CCc1ccccc1)N1C(=O)NC(=O)C2(Cc3c(ccc4ccccc34)N(C)C2)C1=O` (stereo not drawn), for which the “% Inhibition” value is listed as 6%.

On to `CN1CCC2(CC1)CNc1ccccc12`, for which the “% Inhibition” value is reported as 0%.

`O=c1[nH]c2cc(NS(=O)(=O)c3ccc(C4CCCCC4)cc3)ccc2o1`: the “% Inhibition” value worked out at -14%.

Regarding `c1ccc2c(CCNC3(c4nnnn4C4CCCCC4)CCCCC3)c[nH]c2c1`, the “% Inhibition” value is recorded as 16%.

`CC(=O)N(C1CCN(Cc2ccccc2)CC1)C1(C(=O)Nc2ccc3[nH]ccc3c2)CCN(C)CC1`: the “% Inhibition” value was determined as 101%.

As for `CC(C)(C)CC(C)(C)NCc1cccnc1`, the “% Inhibition” value was -1%.

Regarding `Cc1c(C(=O)N2CCC3(CC2)OCCO3)oc2ccc3c(c12)[C@@H](O)CC1(CCCCC1)O3`, the “% Inhibition” value is listed as 10%.

For the compound `O=C(c1ccccc1)c1cc(Cl)ccc1NC(=O)[C@H]1CC(=O)N(c2ccc(F)cc2)C1`, the “% Inhibition” value turned out to be 96%.

Take `CCC(CC)c1cc([C@H]2CN3CC[C@H]2C[C@@H]3CNC(=O)Cc2cccs2)nc(-c2ccncc2)n1`: the “% Inhibition” value amounted to 7%.

For `O=C(NCc1ccc(Br)cn1)[C@H]1NCC12CCCC2`, the “% Inhibition” value is listed as 4%.
